Experimental data taken from PubChem BioAssay (NCATS).
Records with an inconclusive call do not appear. The source made the active and inactive calls. Unless noted, calls follow the shape of the dose curve; as a rule, active = well fitted curve in the direction sought with a large enough effect; inconclusive = small, poorly fitted or top-dose-only effect, or another doubt; inactive = no such curve, though single readings can be large; an effect the other way counts as inactive or inconclusive.

What was measured:
[1] = qHTS Assay for Lipid Storage Modulators (AID 1519); conditions: Drosophila S3 cells, BODIPY lipid droplet/cell ratio, laser cytometry, cells loaded with oleic acid
Outline: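 Cells seeded at 5,000 per well were treated with compounds over a concentration series and loaded with oleic acid (400 uM, as added). Lipid droplet fluorescence (488 nm excitation, 500-530 nm channel) was read by laser-scanning cytometry and normalized to 20 uM Triacsin C.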

[2] = molecular target: DNA repair nuclease/redox regulator APEX1 (Homo sapiens) (UniProt P27695); assay: qHTS Validation Assay for Inhibitors of the Human Apurinic/apyrimidinic Endonuclease 1 (APE1) (AID 1705;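 also: TAMRA fluorescence gain over two minutes as APE1 cuts a quenched THF abasic duplex; series mostly up to about 57 µM; % is scaled to controls: 0 for no effect and ±100 for the full control effect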)
Chain of DNA repair nuclease/redox regulator APEX1 (Homo sapiens) (P27695 whole entry, looked up): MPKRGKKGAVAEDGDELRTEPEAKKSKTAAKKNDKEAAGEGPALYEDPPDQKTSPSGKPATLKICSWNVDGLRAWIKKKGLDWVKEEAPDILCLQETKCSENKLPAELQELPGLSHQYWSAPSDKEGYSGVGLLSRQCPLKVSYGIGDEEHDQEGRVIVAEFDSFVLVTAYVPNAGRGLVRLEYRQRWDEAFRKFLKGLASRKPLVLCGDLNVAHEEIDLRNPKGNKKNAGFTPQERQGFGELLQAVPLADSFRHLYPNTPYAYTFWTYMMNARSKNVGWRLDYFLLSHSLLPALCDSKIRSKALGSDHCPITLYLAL
Outline: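 Fluorogenic double-stranded THF abasic-site substrate (5'-TAMRA/3'-BHQ-2), 50 nM final. Enzyme preincubated with compound 15 min at room temperature, then substrate added. Kinetic fluorescence (ex 525/em 598 nm) read three times at 60 s intervals; activity taken as third-minus-first read difference.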

[3] = Counterscreen for APE1 Inhibitors: Fluorescent Dye Displacement Validation Assay (AID 1707);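 also: plate controls were ThO with dsDNA and no compound for no effect and ThO without dsDNA for full effect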
Outline: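 Thiazole Orange displacement from dsDNA: 250 nM ThO with 50 nM TAMRA-labelled abasic-site (tetrahydrofuran) duplex in 50 mM Tris-HCl pH7.5, 50mM NaCl, 2 mM MgCl2, 0.01% Tween-20. Loss of endpoint fluorescence (ex 480 nm, em 540 nm) flags DNA binders.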

[4] = qHTS for differential inhibitors of proliferation of Plasmodium falciparum line Dd2 (AID 1882); conditions: Potency: Plasmodium falciparum Dd2 proliferation inhibition;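 also: series mostly up to about 29 µM; compound exposure of 72 h on infected erythrocytes; plate controls were DMSO vehicle for no effect and 0.29 µM artemisinin for full effect; nearly all actives have a fitted effect of over 65% in size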
Outline: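 SYBR Green I DNA fluorescence read-out, ex 485/em 535 nm. Signals were normalized to 0.29 uM artemisinin and DMSO wells, then corrected using vehicle-only plates flanking each stack. Parasite growth ran 72 h in erythrocytes before lysis.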

[5] = qHTS for differential inhibitors of proliferation of Plasmodium falciparum line W2 (AID 1883); conditions: Potency: Plasmodium falciparum W2 proliferation inhibition;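 also: potency is read from the fitted curve at half-maximal effect; parasites grown with compound for 72 h before lysis and staining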
[6] = qHTS Assay for Modulators of Human Peripheral Myelin Protein 22 (PMP22) Expression/Activity (AID 1967; active = well fitted curve in the direction sought with a large enough effect in the signal ratio; the % refers to the signal ratio;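 also: 0% = untreated cells and 100% end not stated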)
Outline: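 Mouse MSC80 Schwann cells carrying Pmp22 promoter–green click beetle luciferase plus EF-alpha–red luciferase control, dosed 24 h at 37 °C. Dual-filter luminescence, overlap-corrected; %Activity from green/red ratio normalised to untreated cells, concentration-response curves fitted.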

[7] = molecular target: Ferritin light chain (Equus caballus) (UniProt P02791); assay: qHTS Validation Assay for Identification of Novel General Anesthetics (AID 2323); also: series mostly up to about 77 µM; % is scaled to controls: 0 for no effect and ±100 for the full control effect
Chain of Ferritin light chain (Equus caballus) (P02791 2-175 limits assumed): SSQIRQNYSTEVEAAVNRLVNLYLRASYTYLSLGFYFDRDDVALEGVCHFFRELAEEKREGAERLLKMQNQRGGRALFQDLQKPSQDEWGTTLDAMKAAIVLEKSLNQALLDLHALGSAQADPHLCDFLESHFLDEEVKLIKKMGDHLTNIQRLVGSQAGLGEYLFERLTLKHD
Outline: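 Horse-spleen apoferritin (10 uM) in PBS with 50% saturated 1-aminoanthracene; compounds pin-transferred, 10 min at room temperature. Fluorescence read at 380/535 nm, normalized to free 1-AMA and 1-AMA/apoferritin values; four-parameter Hill fit.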

[8] = molecular target: ATP-dependent DNA helicase Q1 (Homo sapiens) (UniProt P46063); assay: qHTS Validation Assay for Inhibitors of RecQ-Like Dna Helicase 1 (RECQ1) (AID 2353);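 also: plate controls were DMSO vehicle for no effect and enzyme-free control for full effect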
Chain of ATP-dependent DNA helicase Q1 (Homo sapiens) (P46063 whole entry, looked up): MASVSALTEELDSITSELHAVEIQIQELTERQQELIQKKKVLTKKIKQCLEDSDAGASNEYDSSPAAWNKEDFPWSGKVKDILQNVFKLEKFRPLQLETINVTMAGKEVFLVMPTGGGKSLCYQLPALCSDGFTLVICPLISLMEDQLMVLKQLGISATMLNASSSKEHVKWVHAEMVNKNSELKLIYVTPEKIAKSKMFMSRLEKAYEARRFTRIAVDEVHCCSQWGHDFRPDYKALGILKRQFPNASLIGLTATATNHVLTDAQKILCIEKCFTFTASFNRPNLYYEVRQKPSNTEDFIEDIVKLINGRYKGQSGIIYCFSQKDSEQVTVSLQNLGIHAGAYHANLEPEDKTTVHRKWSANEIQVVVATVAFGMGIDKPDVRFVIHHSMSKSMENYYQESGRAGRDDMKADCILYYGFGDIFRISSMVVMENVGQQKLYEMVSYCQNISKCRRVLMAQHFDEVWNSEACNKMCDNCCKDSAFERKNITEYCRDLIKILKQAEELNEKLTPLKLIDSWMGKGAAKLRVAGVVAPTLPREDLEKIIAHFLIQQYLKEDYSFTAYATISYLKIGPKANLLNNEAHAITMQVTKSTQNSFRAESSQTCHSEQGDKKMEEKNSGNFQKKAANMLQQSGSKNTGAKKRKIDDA
Outline: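 50 nM RECQ1T1 preincubated 15 min with compound in Tris pH 8.0 buffer with MgCl2, DTT, Tween-20 and 2.5 ug/ml poly(dI-dC); started with 200 nM TAMRA/BHQ-2 forked duplex and 2 mM ATP. Unwinding read as fluorescence (525/598 nm), two reads 2 h apart.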

[9] = Validation screen for small molecules that induce DNA re-replication in MCF 10A normal breast cells (AID 463097); also: 0% is about no effect; nearly all actives have a fitted effect of over 60% in size
Outline: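 MCF 10A cells exposed to compound 48 hr at 37 C, 5% CO2, then Hoechst-stained 40 min. Laser-scanning imaging of nuclear DNA content (405 nm ex, 500-530 nm em); re-replication scored as rise in nuclei with elevated fluorescence intensity.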

[10] = Quantitative high throughput screen for delayed death inhibitors of the malarial parasite plastid, 48 hour incubation (AID 488752); also: % is scaled to controls: 0 for no effect and ±100 for the full control effect; nearly all actives have a fitted effect of over 65% in size
Outline: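 Erythrocytes infected with P. falciparum carrying an integrated firefly luciferase reporter (2% hematocrit, 0.1% parasitemia final) were exposed to compounds in RPMI 1640/0.5% Albumax for 48 h at 37 C, 5% CO2. Growth inhibition was scored as reduced luminescence.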

[11] = molecular target: M-phase phosphoprotein 8 (Homo sapiens) (UniProt Q99549); assay: qHTS Validation Assay for Inhibitors for MPP8 Chromodomain Interactions with Methylated Histone Tails (AID 488949); also: top concentration of the series differs between compounds; % is scaled to controls: 0 for no effect and ±100 for the full control effect; nearly all actives have a fitted effect of over 55% in size
Chain of M-phase phosphoprotein 8 (Homo sapiens) (Q99549 whole entry, looked up): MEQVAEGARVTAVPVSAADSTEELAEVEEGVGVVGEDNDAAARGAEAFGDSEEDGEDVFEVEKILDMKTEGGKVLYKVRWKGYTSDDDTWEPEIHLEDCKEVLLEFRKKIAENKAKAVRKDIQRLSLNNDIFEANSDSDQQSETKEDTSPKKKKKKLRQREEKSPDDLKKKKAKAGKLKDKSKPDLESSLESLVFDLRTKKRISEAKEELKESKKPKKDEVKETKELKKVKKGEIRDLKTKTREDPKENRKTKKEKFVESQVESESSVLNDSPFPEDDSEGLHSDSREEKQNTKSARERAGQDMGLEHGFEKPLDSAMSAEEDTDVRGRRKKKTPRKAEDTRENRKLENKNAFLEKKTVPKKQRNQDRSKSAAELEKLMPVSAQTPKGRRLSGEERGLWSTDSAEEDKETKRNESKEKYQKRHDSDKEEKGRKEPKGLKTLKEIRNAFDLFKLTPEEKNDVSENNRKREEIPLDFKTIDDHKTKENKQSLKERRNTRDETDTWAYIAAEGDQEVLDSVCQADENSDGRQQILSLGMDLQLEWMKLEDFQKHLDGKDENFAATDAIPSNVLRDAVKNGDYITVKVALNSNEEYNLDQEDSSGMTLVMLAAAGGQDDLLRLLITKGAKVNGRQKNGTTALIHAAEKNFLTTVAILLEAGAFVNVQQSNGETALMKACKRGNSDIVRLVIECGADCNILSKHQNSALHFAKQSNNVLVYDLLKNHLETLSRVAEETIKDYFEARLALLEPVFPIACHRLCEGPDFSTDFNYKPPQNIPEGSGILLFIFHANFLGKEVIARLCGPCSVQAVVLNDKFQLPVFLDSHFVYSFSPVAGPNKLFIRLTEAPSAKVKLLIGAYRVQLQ
Outline: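 MPP8 (50 nM) was pre-bound to 50 nM biotinylated H3(1-18)K9me3 peptide in PBS pH 7.4 with 0.01% Tween-20. Compounds were then added for 30 min at room temperature, and complex disruption was read by AlphaScreen with streptavidin donor and nickel-chelate acceptor beads.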

[12] = molecular target: Transient receptor potential cation channel subfamily V member 1 (Homo sapiens) (UniProt Q8NER1); assay: HTS Assay for Compounds that Act as Enhancers of the Vanilloid Receptor 1 (AID 488979); also: 0% is about no effect
Chain of Transient receptor potential cation channel subfamily V member 1 (Homo sapiens) (Q8NER1 whole entry, looked up): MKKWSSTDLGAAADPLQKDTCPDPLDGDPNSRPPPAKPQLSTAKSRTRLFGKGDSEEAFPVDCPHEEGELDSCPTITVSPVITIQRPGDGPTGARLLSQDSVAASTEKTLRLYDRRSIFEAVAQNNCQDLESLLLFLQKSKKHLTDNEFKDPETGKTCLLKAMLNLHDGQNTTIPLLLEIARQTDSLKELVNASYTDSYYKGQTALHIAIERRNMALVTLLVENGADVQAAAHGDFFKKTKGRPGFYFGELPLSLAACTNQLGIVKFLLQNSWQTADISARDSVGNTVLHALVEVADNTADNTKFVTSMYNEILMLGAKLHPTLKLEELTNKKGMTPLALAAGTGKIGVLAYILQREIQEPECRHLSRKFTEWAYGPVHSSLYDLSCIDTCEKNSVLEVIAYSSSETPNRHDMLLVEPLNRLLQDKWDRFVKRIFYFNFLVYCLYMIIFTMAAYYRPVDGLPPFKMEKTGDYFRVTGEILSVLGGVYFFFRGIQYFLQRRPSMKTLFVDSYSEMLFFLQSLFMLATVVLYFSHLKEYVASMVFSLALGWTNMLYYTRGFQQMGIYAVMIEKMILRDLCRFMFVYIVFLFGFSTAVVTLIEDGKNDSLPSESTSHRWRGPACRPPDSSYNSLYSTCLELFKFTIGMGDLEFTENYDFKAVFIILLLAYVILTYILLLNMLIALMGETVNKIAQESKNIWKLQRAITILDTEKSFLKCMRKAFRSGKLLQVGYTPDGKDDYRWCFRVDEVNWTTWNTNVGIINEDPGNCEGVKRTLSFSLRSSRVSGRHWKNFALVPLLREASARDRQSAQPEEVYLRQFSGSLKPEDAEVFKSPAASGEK
Outline: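 TRPV1-expressing cells loaded with Fluo-8 calcium dye; compounds added and calcium influx read kinetically for 3 min (agonist phase), then capsaicin at EC20 added and read 2 min more for enhancement. Fluorescence ex 480/em 520 nm.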

[13] = molecular target: Thyrotropin receptor (Homo sapiens) (UniProt P16473); assay: qHTS Assay for Antagonists of the Thyroid Stimulating Hormone Receptor (AID 488980); also: series mostly up to about 58 µM; 0% is about no effect
Outline: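 TSHR-transfected HEK293 cells (2000/well) in HEPES-buffered HBSS with 70 uM RO 20-1724 were stimulated with 4 nM TSH (EC80, final) in the presence of compound. cAMP was measured by HTRF competition after lysis and 30 min at RT.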

[14] = molecular target: Thyrotropin-releasing hormone receptor (Homo sapiens) (UniProt P34981); assay: qHTS for Small Molecule Agonists and Allosteric Enhancers of Human TRH Receptor: Validation Screen for Agonists (AID 493127;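 active = calcium activation more than 3 SD above the typical response in the agonist read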;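 also: intracellular calcium rise by fluo-8 fluorescence before TRH EC20 addition; 0% is about no effect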); conditions: TRH receptor agonist cell assay; at 2 µM; stronger effect = higher value
Chain of Thyrotropin-releasing hormone receptor (Homo sapiens) (P34981 whole entry, looked up): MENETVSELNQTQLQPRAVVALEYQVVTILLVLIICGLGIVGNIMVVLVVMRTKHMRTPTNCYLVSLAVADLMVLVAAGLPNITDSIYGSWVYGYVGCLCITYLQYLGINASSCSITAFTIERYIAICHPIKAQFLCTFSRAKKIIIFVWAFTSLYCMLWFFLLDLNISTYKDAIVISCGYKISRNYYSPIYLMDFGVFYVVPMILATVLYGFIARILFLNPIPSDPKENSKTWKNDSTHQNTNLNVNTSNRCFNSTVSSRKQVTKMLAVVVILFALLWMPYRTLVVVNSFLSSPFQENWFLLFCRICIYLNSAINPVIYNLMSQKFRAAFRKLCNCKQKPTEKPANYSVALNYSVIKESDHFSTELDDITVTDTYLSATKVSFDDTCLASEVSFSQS
Outline: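 TRHR-expressing cells were plated overnight in serum-containing medium, then loaded with fluo-8 calcium dye at room temperature for 30 min–1.5 h. After a 10 s baseline, compound was pin-transferred and calcium fluorescence (ex 480/em 530) read kinetically for agonist response.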

[15] = molecular target: Galactokinase (Homo sapiens) (UniProt P51570); assay: qHTS Validation Assay for Inhibitors of Human Galactokinase (GALK) (AID 493189); also: 0% is about no effect
Outline: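 GALK (5 nM) with 35 uM ATP and 100 uM galactose in HEPES pH 8.0 with MgCl2, NaCl, DTT and BSA. Reaction ran 1 h at room temperature. Residual ATP read by Kinase-Glo Plus luminescence.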

[16] = molecular target: DNA dC->dU-editing enzyme APOBEC-3G (Homo sapiens) (UniProt Q9HC16); assay: qHTS for inhibitors of Vif-A3G interactions: Validation (AID 588379); also: 0% is about no effect
Chain of DNA dC->dU-editing enzyme APOBEC-3G (Homo sapiens) (Q9HC16 whole entry, looked up): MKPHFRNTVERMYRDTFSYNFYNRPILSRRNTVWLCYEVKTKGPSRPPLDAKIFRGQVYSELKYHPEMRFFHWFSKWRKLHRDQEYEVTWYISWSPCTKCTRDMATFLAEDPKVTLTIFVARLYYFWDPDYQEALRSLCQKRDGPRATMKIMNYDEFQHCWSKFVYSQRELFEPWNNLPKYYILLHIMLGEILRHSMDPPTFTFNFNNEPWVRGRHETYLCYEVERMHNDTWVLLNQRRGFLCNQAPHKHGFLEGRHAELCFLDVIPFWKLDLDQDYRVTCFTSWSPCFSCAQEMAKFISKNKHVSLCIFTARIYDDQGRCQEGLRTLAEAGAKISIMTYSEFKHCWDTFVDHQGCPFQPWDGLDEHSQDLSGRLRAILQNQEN
Outline: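 HeLa cells stably expressing Vif and A3G-eYFP, 700 cells/well, incubated overnight at 37 deg C, then exposed to compound overnight at 37 deg C. Inhibition of Vif-mediated degradation read as increased yellow fluorescence (Ex 488/Em 500-530) by laser-scanning cytometry.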

[17] = molecular target: Voltage-gated inwardly rectifying potassium channel KCNH2 (Homo sapiens) (UniProt Q12809); assay: qHTS Assay for Small Molecule Inhibitors of the Human hERG Channel Activity (AID 588834);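 also: top concentration of the series differs between compounds; % is scaled to controls: 0 for no effect and ±100 for the full control effect; lower thallium flux fluorescence means stronger hERG block; nearly all actives have a fitted effect of over 50% in size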
Chain of Voltage-gated inwardly rectifying potassium channel KCNH2 (Homo sapiens) (Q12809 whole entry, looked up): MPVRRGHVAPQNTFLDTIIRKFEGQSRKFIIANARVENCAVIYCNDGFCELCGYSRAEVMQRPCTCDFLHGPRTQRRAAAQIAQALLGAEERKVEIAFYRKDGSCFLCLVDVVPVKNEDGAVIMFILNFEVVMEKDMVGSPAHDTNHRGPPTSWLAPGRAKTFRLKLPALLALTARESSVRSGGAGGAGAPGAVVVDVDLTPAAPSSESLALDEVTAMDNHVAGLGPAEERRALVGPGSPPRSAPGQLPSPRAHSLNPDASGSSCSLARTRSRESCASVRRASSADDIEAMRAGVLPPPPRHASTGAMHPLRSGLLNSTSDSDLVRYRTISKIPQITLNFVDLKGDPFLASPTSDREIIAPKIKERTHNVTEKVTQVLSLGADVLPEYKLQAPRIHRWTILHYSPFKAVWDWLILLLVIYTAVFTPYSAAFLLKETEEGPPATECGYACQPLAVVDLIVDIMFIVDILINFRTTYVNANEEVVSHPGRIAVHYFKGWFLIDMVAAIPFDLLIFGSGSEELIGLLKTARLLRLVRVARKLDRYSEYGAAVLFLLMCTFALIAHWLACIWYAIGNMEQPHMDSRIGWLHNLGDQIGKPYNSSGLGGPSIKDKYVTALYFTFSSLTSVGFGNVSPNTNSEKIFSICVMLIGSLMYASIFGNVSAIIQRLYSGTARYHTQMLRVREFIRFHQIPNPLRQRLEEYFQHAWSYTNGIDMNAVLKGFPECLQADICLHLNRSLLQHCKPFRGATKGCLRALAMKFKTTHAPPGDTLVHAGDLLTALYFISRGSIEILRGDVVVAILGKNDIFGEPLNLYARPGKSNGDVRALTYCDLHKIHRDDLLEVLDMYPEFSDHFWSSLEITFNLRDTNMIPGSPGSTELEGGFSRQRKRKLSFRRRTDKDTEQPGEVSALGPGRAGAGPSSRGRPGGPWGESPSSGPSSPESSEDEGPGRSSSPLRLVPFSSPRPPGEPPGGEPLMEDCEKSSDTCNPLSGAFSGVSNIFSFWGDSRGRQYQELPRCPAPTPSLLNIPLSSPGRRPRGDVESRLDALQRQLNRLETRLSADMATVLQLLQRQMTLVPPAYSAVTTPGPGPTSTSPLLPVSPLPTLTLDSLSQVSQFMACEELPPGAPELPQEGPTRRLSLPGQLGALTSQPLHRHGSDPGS
Outline: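 U2OS cells BacMam-transduced with hERG, 2000 cells/well, compound ~10 min at 37 °C before stimulation buffer. FluxOR thallium flux fluorescence read kinetically on FDSS; decrease indicates block; AC50 from Hill fits.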

[18] = system: Zika virus NS2B-NS3 protease; assay: Primary screen GU AMC qHTS for Zika virus inhibitors (AID 1347154);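 also: 0% = no-inhibitor control and -100% = no-enzyme control; nearly all actives have a fitted effect of over 70% in size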
Outline: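 Unlinked Zika NS2B hydrophilic domain/NS3 protease domain noncovalent complex (25 nM final) in 10 mM Tris-HCl pH 8.0, 0.01% Tween 20, with AMC peptide substrate. Fluorescence (ex 340, em 450 nm) change over 15 min, room temperature; percent inhibition fitted to 4-parameter Hill equation.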

[19] = Primary qHTS for small molecule stabilizers of the endoplasmic reticulum resident proteome: Secreted ER Calcium Modulated Protein (SERCaMP) assay (AID 1508630); also: % is scaled to controls: 0 for no effect and ±100 for the full control effect
Outline: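 GLuc-SERCaMP-expressing SH-SY5Y cells, pretreated 16 h with compound, are challenged with thapsigargin to empty ER calcium stores; after 4 h, coelenterazine is added directly to the medium and luminescence is imaged.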

CP(=O)(O)CCCN
4.47%: max response ([1]; measured here: lipid channel max response)
3.46%: max response ([1]; measured here: cell count channel max response)
inactive: Potency [2] | Potency [3] | Potency [4] | outcome [6] | outcome [7] | Potency [8] | Potency [9] | Potency [10] | Potency [11] | outcome [12] | outcome [13] | activation [14] 1.06% | outcome [15] | Potency [16] | Potency [17] | Potency [18] | Potency [19]
active: Potency [5] 2820 nM
